Assay results as given in PubChem BioAssay.
Several values for one entry are separate records, joined by “and”; a condition that tells them apart may be missing. Identical values can stand only once. Activity calls are given as the source filed them.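 How the source made its calls, unless noted: active means GFP response above 150% of the DMSO level; inconclusive means fewer than 70 events counted for a yeast strain; inactive means the rest.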

Assays:
[1] = yeast AGP1-GFP fluorescence change, single-dose – cell-based, flow cytometry, S. cerevisiae, cherry picks, confirmation (AID 2273);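 further: median GFP channel fluorescence over the whole cell population gate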; settings: S. cerevisiae AGP1-GFP strain, 3 h, at 10 µM
[2] = target: Integrin beta-1 (Homo sapiens) + Integrin alpha-4 (Homo sapiens) (UniProt P13612+P05556); experiment: alpha4beta1 integrin LIBS antibody binding reduction – U937 cells, HUTS-21 mAb, flow cytometry, validation set, VLA-4 allosteric modulator project, pilot screen (AID 2674;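 active means inhibition above 50%, about 3 SD of the validation set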;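 further: antibody binding induced by the VLA-4 ligand LDV present at three times its Kd; 0% = LDV ligand with antibody and no compound and 100% = antibody without LDV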); settings: HUTS-21 LIBS mAb binding, at 6.7 µM, hits give high values, binding induced by LDV ligand
[3] = calorie-restriction mimetic ROS inhibitors, yeast – validation compound set, pilot screen (AID 2706;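 active means superoxide response below 65% of plate, a cut near 3 SD across the whole screen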;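 further: yeast exposed to compound for one week at 30 degrees C before staining; 100% = mean of all compound wells on the same plate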); settings: S. cerevisiae aging, superoxide DHE fluorescence; at 10 µM; hits give low values
[4] = target: Beta-adrenergic receptor kinase 1 (Homo sapiens) (UniProt P25098); experiment: GRK2 binders displacing RNA aptamer, biochemical, validation, human GRK2, bead flow cytometry (AID 488806;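 active means aptamer binding inhibition above 30%, about 3 SD of noise from non-fluorescent compounds; inactive means inhibition at or below 30%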); settings: bead-bound GRK2, FAM-aptamer displacement, at 10 µM, hits give high values
[5] = target: Beta-2 adrenergic receptor (Homo sapiens) (UniProt P07550); experiment: agonist-induced loss of surface beta2AR – cell-based, FAP fluorogen, flow cytometry, validation set, pilot screen (AID 504459;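 active means percent response above 42, roughly 3 SD of non-fluorescent test compounds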;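 further: agonist-driven loss of surface beta2AR via internalization measured by FAP dye flow cytometry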); settings: Am2.2-beta2AR cells, at 10 µM, hits give high values
[6] = target: AP-2 complex subunit beta (Homo sapiens) (UniProt P63010); experiment: beta-arrestin/AP2 interaction blockers – biochemical, validation set, GST-AP2 beads, flow cytometry, pilot screen (AID 504541;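 active means inhibition above 54%, about 3 SD of non-fluorescent compounds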;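 further: AP2 carries R879A mutation and is captured from E. coli lysate; bead-bound FITC arrestin peptide fluorescence measuring arrestin peptide binding to AP2; 0% = DMSO wells and 100% = excess unlabeled arrestin peptide control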); settings: FITC arrestin peptide, at 10 µM, hits give high values, AP2 beta2 appendage fragment, R879A mutant
[7] = cytosolic pH regulators acting via V-ATPase – S. cerevisiae, pHLuorin, HTS validation (AID 504600; in the data active means response above about 15%;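 further: plate controls were DMSO for no effect and reference compound for full effect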); settings: V-ATPase proton transport, at 10 µM, hits give high values
[8] = test system: anti-desmoglein-3 scFv antibody binding to human DSG3; experiment: blockers of pathogenic pemphigus antibody–desmoglein-3 binding – biochemical, validation compound set, bead-based, flow cytometry, pilot screen (AID 588368;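 active means binding below the plate cutoff, the plate median minus 3 SD, with a reading above zero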;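 further: signal is the median channel fluorescence of bead-bound GFP antibody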); settings: Protein G beads, DSG3-Fc, scFv-GFP binding, at 10 µM, hits give low values
[9] = Nile Red efflux blockade in pump-expressing yeast – validation compound set, multiplex, phenotypic, pilot screen (AID 588506;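 active means efflux inhibition above 0.42, the validation set average plus 4 SD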;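 further: Nile Red retained in cells so higher fluorescence means more efflux inhibition; 0 = negative control wells and 1 = enniatin B 25 µM full block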); settings: S. cerevisiae pump-expressing triplex, Nile Red efflux flow cytometry; at 10 µM; hits give high values; the pumps come from Candida albicans
[10] = target: ATP-binding cassette sub-family B member 6 (Homo sapiens) (UniProt Q9NP58); experiment: blockers of ABCB6-driven porphyrin uptake – K562-ABCB6 cells, flow cytometry, validation set, pilot screen (AID 588550;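 active means inhibition above the screen-wide mean plus 3 SD, about 51%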;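 further: 0% = DMSO wells and 100% = benzethonium chloride 70 µM positive control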); settings: K562-ABCB6 porphyrin accumulation, 1 h, at 10 µM, hits give high values
[11] = AML differentiation inducers, ER-HoxA9 marrow cells – cell-based, GFP/MAC1 double positive, flow cytometry, validation set, primary screen (AID 588685;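 active means differentiation response of at least 50%, scaled between solvent and reference control, from cells with both markers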;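 further: compound exposure lasts four days before antibody staining and flow analysis; 0% = DMSO wells and 100% = 5 µM fulvestrant positive control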); settings: hits give high values, normalized: vehicle 0, fulvestrant 100

Chain of Beta-2 adrenergic receptor (Homo sapiens) (P07550 whole entry, looked up): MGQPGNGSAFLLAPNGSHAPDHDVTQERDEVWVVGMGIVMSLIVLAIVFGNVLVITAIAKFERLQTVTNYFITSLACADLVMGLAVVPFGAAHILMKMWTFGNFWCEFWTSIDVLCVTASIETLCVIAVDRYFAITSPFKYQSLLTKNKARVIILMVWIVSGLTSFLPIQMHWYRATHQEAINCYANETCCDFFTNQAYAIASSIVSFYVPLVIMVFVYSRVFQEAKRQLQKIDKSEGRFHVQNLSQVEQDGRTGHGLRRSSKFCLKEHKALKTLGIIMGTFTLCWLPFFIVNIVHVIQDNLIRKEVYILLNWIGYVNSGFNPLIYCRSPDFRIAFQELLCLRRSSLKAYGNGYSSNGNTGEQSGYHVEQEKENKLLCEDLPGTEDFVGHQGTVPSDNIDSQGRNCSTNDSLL
Chain of Integrin beta-1 (Homo sapiens) + Integrin alpha-4 (Homo sapiens) (P05556 whole entry, looked up): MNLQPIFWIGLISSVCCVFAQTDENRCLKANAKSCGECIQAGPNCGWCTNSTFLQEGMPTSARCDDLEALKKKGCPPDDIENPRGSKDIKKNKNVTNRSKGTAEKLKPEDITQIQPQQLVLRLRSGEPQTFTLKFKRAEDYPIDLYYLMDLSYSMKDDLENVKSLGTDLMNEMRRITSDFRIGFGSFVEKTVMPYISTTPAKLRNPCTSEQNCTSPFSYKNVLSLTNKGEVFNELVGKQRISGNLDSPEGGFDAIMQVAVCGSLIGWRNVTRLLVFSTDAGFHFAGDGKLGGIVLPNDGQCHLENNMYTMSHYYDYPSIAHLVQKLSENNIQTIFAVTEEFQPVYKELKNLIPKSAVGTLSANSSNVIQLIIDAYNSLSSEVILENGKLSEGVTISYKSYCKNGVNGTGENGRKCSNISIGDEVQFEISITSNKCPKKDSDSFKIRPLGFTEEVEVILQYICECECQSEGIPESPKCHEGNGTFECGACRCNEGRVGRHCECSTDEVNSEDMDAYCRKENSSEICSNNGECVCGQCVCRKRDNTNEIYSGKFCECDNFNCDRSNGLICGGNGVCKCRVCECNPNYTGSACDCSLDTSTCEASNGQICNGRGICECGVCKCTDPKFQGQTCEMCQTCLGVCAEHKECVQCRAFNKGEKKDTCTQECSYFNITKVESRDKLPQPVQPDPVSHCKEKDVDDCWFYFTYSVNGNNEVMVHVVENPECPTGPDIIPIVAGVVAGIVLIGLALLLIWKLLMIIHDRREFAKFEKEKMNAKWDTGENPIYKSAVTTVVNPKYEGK
Chain of Integrin beta-1 (Homo sapiens) + Integrin alpha-4 (Homo sapiens) (P13612 whole entry, looked up): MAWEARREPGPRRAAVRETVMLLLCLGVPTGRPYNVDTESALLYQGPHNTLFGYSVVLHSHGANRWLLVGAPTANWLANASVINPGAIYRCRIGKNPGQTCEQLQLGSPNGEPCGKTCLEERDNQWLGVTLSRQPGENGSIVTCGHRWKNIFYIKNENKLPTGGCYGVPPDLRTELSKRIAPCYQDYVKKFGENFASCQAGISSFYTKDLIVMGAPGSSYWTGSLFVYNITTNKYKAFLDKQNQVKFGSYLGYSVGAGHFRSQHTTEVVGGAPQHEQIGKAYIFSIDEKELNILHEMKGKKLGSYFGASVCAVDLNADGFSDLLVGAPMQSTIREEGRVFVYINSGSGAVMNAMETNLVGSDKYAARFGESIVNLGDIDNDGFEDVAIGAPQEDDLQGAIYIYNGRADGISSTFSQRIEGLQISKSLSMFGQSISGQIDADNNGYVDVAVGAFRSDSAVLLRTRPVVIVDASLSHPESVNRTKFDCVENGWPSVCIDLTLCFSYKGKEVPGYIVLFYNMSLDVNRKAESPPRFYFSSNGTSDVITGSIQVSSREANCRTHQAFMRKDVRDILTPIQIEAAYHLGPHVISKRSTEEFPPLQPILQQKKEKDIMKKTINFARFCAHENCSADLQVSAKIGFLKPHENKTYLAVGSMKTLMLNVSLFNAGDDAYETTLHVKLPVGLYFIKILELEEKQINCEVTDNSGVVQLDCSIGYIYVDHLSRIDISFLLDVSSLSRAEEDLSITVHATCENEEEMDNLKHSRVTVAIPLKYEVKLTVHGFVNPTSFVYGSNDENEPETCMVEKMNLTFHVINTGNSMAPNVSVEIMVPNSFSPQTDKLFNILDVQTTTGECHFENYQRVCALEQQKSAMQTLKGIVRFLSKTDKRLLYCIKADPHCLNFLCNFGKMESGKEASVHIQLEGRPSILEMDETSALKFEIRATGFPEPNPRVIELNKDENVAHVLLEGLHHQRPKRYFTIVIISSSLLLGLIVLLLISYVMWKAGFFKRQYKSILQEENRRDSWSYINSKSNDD
Chain of Beta-adrenergic receptor kinase 1 (Homo sapiens) (P25098 whole entry, looked up): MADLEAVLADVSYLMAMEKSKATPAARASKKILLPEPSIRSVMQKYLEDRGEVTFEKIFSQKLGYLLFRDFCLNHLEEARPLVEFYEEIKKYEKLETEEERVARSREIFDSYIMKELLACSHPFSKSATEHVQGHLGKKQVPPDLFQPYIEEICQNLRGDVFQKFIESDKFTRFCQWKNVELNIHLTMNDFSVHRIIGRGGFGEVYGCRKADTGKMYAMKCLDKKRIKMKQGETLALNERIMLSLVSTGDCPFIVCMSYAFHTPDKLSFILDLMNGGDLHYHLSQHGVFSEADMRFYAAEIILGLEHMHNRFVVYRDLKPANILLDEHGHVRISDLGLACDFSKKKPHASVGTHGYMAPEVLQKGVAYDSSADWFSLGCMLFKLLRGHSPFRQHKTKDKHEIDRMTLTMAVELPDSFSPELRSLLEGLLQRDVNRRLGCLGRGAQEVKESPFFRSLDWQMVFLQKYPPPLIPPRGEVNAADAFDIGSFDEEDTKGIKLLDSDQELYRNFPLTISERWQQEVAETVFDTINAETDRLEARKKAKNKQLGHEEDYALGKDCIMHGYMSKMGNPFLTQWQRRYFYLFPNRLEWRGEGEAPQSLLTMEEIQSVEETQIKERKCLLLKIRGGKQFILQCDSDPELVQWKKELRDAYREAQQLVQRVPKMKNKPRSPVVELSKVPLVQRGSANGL
Chain of ATP-binding cassette sub-family B member 6 (Homo sapiens) (Q9NP58 whole entry, looked up): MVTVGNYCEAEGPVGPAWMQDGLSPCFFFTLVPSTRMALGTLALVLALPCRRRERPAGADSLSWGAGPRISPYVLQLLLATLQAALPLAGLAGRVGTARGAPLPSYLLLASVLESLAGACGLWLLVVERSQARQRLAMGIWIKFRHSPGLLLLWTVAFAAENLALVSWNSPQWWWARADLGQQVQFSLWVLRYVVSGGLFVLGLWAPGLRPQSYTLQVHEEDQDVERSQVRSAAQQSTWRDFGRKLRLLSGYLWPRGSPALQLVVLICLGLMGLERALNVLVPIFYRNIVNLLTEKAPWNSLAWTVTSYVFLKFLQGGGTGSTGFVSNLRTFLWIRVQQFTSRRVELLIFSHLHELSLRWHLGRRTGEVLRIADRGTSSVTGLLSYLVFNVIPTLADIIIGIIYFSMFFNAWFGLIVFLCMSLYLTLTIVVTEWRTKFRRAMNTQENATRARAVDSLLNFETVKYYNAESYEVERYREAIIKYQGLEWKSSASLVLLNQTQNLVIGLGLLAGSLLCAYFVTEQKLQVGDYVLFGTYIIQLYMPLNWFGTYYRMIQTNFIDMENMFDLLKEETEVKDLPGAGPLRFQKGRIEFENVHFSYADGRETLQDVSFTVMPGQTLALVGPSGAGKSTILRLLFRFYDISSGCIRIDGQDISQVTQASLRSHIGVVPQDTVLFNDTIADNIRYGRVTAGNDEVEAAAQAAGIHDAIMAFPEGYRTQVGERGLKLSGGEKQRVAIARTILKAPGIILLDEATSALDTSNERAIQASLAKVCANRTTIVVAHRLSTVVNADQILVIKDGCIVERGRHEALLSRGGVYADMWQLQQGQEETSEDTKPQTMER
Chain of AP-2 complex subunit beta (Homo sapiens) (P63010 whole entry, looked up, the tested form may be a part, one chain of several): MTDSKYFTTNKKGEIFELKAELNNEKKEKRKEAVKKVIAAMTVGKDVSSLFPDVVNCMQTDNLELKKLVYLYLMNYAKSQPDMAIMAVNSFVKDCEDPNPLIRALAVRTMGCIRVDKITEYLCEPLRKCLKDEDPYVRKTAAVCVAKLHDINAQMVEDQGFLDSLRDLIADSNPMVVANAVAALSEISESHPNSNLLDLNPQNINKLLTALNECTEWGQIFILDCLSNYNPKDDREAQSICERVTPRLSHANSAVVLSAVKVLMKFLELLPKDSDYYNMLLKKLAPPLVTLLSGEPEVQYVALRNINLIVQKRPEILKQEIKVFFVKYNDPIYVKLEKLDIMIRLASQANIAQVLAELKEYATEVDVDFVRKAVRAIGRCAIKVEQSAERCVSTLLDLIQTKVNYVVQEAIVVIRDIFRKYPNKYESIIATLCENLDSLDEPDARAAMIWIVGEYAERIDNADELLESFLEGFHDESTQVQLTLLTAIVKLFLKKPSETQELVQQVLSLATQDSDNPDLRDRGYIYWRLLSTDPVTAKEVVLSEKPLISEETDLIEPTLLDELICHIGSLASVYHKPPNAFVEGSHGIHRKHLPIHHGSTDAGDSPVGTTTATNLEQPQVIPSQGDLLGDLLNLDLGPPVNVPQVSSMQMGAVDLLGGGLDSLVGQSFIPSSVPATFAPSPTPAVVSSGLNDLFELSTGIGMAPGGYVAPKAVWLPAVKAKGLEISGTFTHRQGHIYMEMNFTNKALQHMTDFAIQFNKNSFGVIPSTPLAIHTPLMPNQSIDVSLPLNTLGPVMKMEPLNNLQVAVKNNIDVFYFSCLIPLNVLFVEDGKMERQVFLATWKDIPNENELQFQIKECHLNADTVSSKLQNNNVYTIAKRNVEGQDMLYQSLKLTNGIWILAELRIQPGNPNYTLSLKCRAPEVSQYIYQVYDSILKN

Row | Compound | GFP response, % of DMSO [1] | inhibition [2] | superoxide response (% of plate) [3] | aptamer binding inhibition [4] | response [5] | inhibition [6] | response [7] | binding (% of control) [8] | efflux inhibition (fraction of control) [9] | inhibition [10] | differentiation response [11]
1 | Cn1c(=O)c(C(=O)NCCO)c(O)c2ccccc21 | 98.3% (inactive) | 15.9% (inactive) | 104% (inactive) | 6% (inactive) | -29.6% (inactive) | 6.89% (inactive) | 2.23% (inactive) | 103% (inactive) | 0 (inactive) | 1% (inactive) | -5.97% (inactive)
2 | O=c1cc(-c2ccccc2)oc2cc(OCc3ccccc3)cc(O)c12 | 98.9% (inactive) | -16.8% (inactive) | 88.6% (inactive) | 0% (inactive) | -12.6% (inactive) | 30.1% (inactive) | -0.61% (inactive) | 100% (inactive) | 0.59 (active) | 0% (inactive) | 5.73% (inactive)
3 | CC(=O)c1ccc(CCCCCCCCCC(=O)O)s1 | 95.2% (inactive) | 13.2% (inactive) | 117% (inactive) | -5% (inactive) | 23.9% (inactive) | 26.2% (inactive) | -3% (inactive) | 99.3% (inactive) | 0.01 (inactive) | -2% (inactive) | 66.4% (active)
4 | O=C(/C=C/c1ccccc1)c1ccccc1 | 99.7% (inactive) | 2.58% (inactive) | 92.2% (inactive) | 4% (inactive) | 5.66% (inactive) | -4.66% (inactive) | -0.45% (inactive) | 107% (inactive) | -0.31 (inactive) | 14% (inactive) | 9.83% (inactive)
5 | CN(C)CCN(Cc1ccccc1)c1ccccn1 | 103% (inactive) | -6.15% (inactive) | 95.6% (inactive) | 1% (inactive) | 1.51% (inactive) | 49.6% (inactive) | -5.5% (inactive) | 103% (inactive) | 0.48 (active) | 113% (active) | -1.64% (inactive)
6 | C[C@H]1C[C@@H]2[C@H]([C@@H](O)C[C@@]3(C)[C@H]2CC[C@]3(O)C(=O)CO)[C@@]2(C)C=CC(=O)C=C12 | 96% (inactive) | 10.3% (inactive) | 88.9% (inactive) | 7% (inactive) | 1.51% (inactive) | 2.63% (inactive) | 0.24% (inactive) | 99.2% (inactive) | -0.38 (inactive) | 13% (inactive) | 0% (inactive)
7 | C[C@]12CC[C@H]3[C@@H](CCC4=CC(=O)CC[C@@]43C)[C@@H]1CC[C@@H]2C(=O)CO | 92.6% (inactive) | -13.9% (inactive) | 104% (inactive) | -4% (inactive) | -2.3% (inactive) | 11.7% (inactive) | -4.52% (inactive) | 111% (inactive) | -0.02 (inactive) | 7% (inactive) | 14.7% (inactive)
8 | c1cnc2c(c1)ccc1cccnc12 | 102% (inactive) | 19.3% (inactive) | 77.1% (inactive) | 8% (inactive) | -45.4% (inactive) | 10.3% (inactive) | 9.34% (inactive) | 105% (inactive) | -0.13 (inactive) | 4% (inactive) | -0.06% (inactive)
9 | c1ccc2c(c1)CCOC2CNCCCN1CCCCC1 (centres undefined) | 98.5% (inactive) | 14.2% (inactive) | 110% (inactive) | -3% (inactive) | 0.72% (inactive) | -5.37% (inactive) | -6.48% (inactive) | 105% (inactive) | 0.01 (inactive) | -2% (inactive) | -3.28% (inactive)
10 | OC(CCN1CCCCC1)(c1ccccc1)c1ccccc1 | 96.3% (inactive) | 12.3% (inactive) | 107% (inactive) | 2% (inactive) | 1.89% (inactive) | 2.98% (inactive) | 5.35% (inactive) | 103% (inactive) | -0.24 (inactive) | 8% (inactive) | -4.91% (inactive)
11 | O=c1[nH]cc(F)c(=O)[nH]1 | 90% (inactive) | -45% (inactive) | 100% (inactive) | -3% (inactive) | -17.5% (inactive) | -8.2% (inactive) | 1.44% (inactive) | 104% (inactive) | -0.06 (inactive) | 9% (inactive) | -5.73% (inactive)
12 | CC(=O)OCC(=O)[C@H]1CC[C@H]2[C@@H]3CCC4=CC(=O)CC[C@]4(C)[C@H]3CC[C@]12C | 95.2% (inactive) | -1.3% (inactive) | 119% (inactive) | -1% (inactive) | -16.7% (inactive) | -3.8% (inactive) | -1.21% (inactive) | 105% (inactive) | -0.28 (inactive) | 8% (inactive) | -1.64% (inactive)
13 | COc1cc2c(cc1OC)C(c1ccccc1)=NCC2 | 98.3% (inactive) | 2.58% (inactive) | 93.7% (inactive) | 3% (inactive) | 2.38% (inactive) | 6.17% (inactive) | -0.17% (inactive) | 99% (inactive) | 0.34 (inactive) | 6% (inactive) | 1.64% (inactive)
14 | CC(=O)[C@@]1(O)CC[C@H]2[C@@H]3CCC4=CC(=O)CC[C@]4(C)[C@H]3[C@@H](O)C[C@@]21C | 103% (inactive) | 12.8% (inactive) | 89.3% (inactive) | 1% (inactive) |  | -12.8% (inactive) | 4.15% (inactive) | 100% (inactive) | -0.2 (inactive) | 10% (inactive) | -3.43% (inactive)
15 | O=[N+]([O-])c1cccc2cn[nH]c12 | 105% (inactive) | -13.9% (inactive) | 117% (inactive) | 0% (inactive) | -10.1% (inactive) | 49.7% (inactive) | -6.22% (inactive) | 93.6% (inactive) | 0.3 (inactive) | 0% (inactive) | 3.28% (inactive)
16 | CC(=O)OCC(=O)[C@@]1(O)CC[C@H]2[C@@H]3CCC4=CC(=O)CC[C@]4(C)[C@H]3[C@@H](O)C[C@@]21C | 97% (inactive) | -4.6% (inactive) | 101% (inactive) | -1% (inactive) | 6.11% (inactive) | -11.1% (inactive) | 2.08% (inactive) | 98.4% (inactive) | -0.26 (inactive) | -2% (inactive) | -1.71% (inactive)
17 | CC(=O)Nc1ccc(S(=O)(=O)c2ccc(N)cc2)cc1 | 105% (inactive) | 17.1% (inactive) | 110% (inactive) | 0% (inactive) | -3.74% (inactive) | -5.82% (inactive) | -1.44% (inactive) | 101% (inactive) | 0.05 (inactive) | 8% (inactive) | 9.01% (inactive)
18 | O=[N+]([O-])c1ccc(O)c2ncccc12 | 128% (inactive) | -1.12% (inactive) | 56.6% (active) | 0% (inactive) | -20% (inactive) | -6.92% (inactive) | 65.3% (active) | 83.2% (inactive) | -0.13 (inactive) | 1% (inactive) | -3.02% (inactive)
19 | COc1ccc(C2=CC(=O)C=CC2=O)cc1 | 100% (inactive) | 4.84% (inactive) | 80.4% (inactive) | 1% (inactive) | 64.2% (active) | 64.5% (active) | 62.2% (active) | 88.8% (inactive) | -0.04 (inactive) | -2% (inactive) | -0.06% (inactive)
20 | C[C@]12CCC(=O)C=C1CC[C@@H]1[C@@H]2[C@@H](O)C[C@@]2(C)[C@H]1CC[C@]2(O)C(=O)CO | 99.2% (inactive) | 10.9% (inactive) | 99.2% (inactive) | -2% (inactive) |  | 29.5% (inactive) | -1.08% (inactive) | 95.4% (inactive) |  | 3% (inactive) | -18% (inactive)
21 | C[C@]12CCC(=O)C=C1CC[C@@H]1[C@@H]2[C@@H](O)C[C@@]2(C)[C@H]1CC[C@]2(O)C(=O)COC(=O)CCC(=O)O | 98.9% (inactive) and 99.3% (inactive) | -9.57% (inactive) | 98.2% (inactive) | 0% (inactive) |  | -8.58% (inactive) | 10.6% (inactive) | 99.5% (inactive) | -0.16 (inactive) | 10% (inactive) | -26% (inactive)
22 | Cc1ccc2[nH]c3c(c2c1)CCNC3=O | 95% (inactive) | 7.22% (inactive) | 95% (inactive) | -2% (inactive) |  | -5.6% (inactive) | -10.4% (inactive) | 100% (inactive) | -0.2 (inactive) | 7% (inactive) | -6.66% (inactive)
23 | CN/C(=C/[N+](=O)[O-])NCCSCc1ccc(CN(C)C)o1 | 99.3% (inactive) | -0.33% (inactive) | 89.5% (inactive) | -20% (inactive) | 2.38% (inactive) | -0.41% (inactive) | -2.01% (inactive) | 104% (inactive) | -0.42 (inactive) | 14% (inactive) | -3.28% (inactive)
24 | O=C1ON=C(c2ccc(Cl)cc2)/C1=C/c1ccc(O)cc1 | 95.4% (inactive) | 14.6% (inactive) | 93.4% (inactive) | 4% (inactive) | 33.5% (inactive) | -8.88% (inactive) | -1.63% (inactive) | 101% (inactive) | -0.06 (inactive) | 2% (inactive) | -8.8% (inactive)
